Test [1] can be described thus: qHTS assay to identify small molecule antagonists of the sonic hedgehog signaling (Shh) pathway (AID 1259369). Further: nearly all actives have a fitted effect of over 45% in size. Further: potency means the concentration at half of the fitted maximal effect. In outline: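 Screening used 3T3Gli1-Luc cells at 2,000 per well, compounds delivered in DMSO, and conditioned medium as agonist stimulus; plates incubated 24hr at 37 C and 5% CO2 before a 30min luciferase step.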
Test [2] in a line: qHTS assay to identify small molecule agonists of the androgen receptor (AR) signaling pathway in the presence of an antagonist - cell viability counter screen (AID 1259379; active means well fitted curve in the direction sought with a large enough effect in the repeat runs; an effect the other way counts as inactive or inconclusive; further: nearly all actives have a fitted effect of over 25% in size; further: potency means the concentration at half of the fitted maximal effect). In outline: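 In MDA-kb2 cells (human breast carcinoma, MMTV-luciferase), compounds at 15 concentrations plus 3.0uM nilutamide; 16 hr, 37C, 0% CO2; CellTiter-Fluor fluorescence read for viability.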
Background: Quantitative high-throughput screening tests each substance at several concentrations.

Test [3] has as its target Androgen receptor (Homo sapiens) (UniProt P10275). In words: qHTS assay to identify small molecule agonists of the androgen receptor (AR) signaling pathway in the presence of an antagonist (AID 1259381). Further: nearly all actives have a fitted effect of over 15% in size. In outline: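 Here, 15-concentration compound series were pin-transferred onto MDA-kb2 MMTV-luciferase cells already dosed with nilutamide (3.0uM final). After 16hr at 37C, ONE-Glo was added and luminescence read 30min later at room temperature.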

Test [4] in a line: qHTS assay to identify small molecule antagonists of the estrogen receptor beta (ER-beta) signaling pathway - cell viability counter screen (AID 1259382; active means well fitted curve in the direction sought with a large enough effect in the repeat runs; an effect the other way counts as inactive or inconclusive;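 further: HEK293T cells carrying ER-beta-UAS-bla reporter stimulated with estradiol; series mostly up to about 92 µM; nearly all actives have a fitted effect of over 55% in size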). An outline of the steps:
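Tox21 10K library tested in qHTS format on ER-beta-bla HEK293T cells stimulated with 1nM E2; 16 hr treatment at 37C. Same-well CellTiter-Glo luminescence served as the cell viability measure.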

Test [5] can be described thus: qHTS assay to identify small molecule agonists or antagonists of the thyroid stimulating hormone receptor (TSHR) signaling pathway - wild type cell line counter screen (AID 1259384). An outline of the steps: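 Counter screen in untransfected Hek293: compounds (15-point titration, triplicate) plus phosphodiesterase inhibitor Ro20-1724 added after 18 h plating; 30 min RT. Intracellular cAMP via competitive d2/cryptate immunoassay, 1 h incubation.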

The target in test [6] is Thyrotropin receptor (Homo sapiens) (UniProt P16473). Put plainly: qHTS assay to identify small molecule antagonists of the thyroid stimulating hormone receptor (TSHR) signaling pathway (AID 1259385). Further: nearly all actives have a fitted effect of over 20% in size. An outline of the steps:
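Antagonist mode: compound-treated TSHR-expressing HEK293 cells were stimulated with 1.5 ng/mL TSH (final) in presence of Ro20-1724 for 30 min at RT. HTRF cAMP detection after 1 h; each compound tested at 15 concentrations, triplicate.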

Test [7] in a line: qHTS assay to identify small molecule agonists of the estrogen receptor alpha (ER-alpha) signaling pathway in the presence of an antagonist - cell viability counter screen (AID 1259386; active means well fitted curve in the direction sought with a large enough effect in the repeat runs; an effect the other way counts as inactive or inconclusive;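 further: cells exposed to compounds for 22 h at 37 °C before the viability read; nearly all actives have a fitted effect of over 30% in size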; further: potency means the concentration at half of the fitted maximal effect). An outline of the steps: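 Fluorescent CellTiter-Fluor viability signal from VM7Luc4E2 cells, with the reagent added during the final hour of a 22hr compound exposure at 37C in the presence of 10.0nM ICI-182,780.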

Test [8] is described as follows: qHTS assay to identify small molecule antagonists of the TGF-beta/Smad signaling pathway - cell viability counter screen (AID 1346824; active means well fitted curve in the direction sought with a large enough effect in the repeat runs; an effect the other way counts as inactive or inconclusive; further: nearly all actives have a fitted effect of over 50% in size). An outline of the steps: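 Cytotoxicity counter-screen run in the same wells as the beta-lactamase Smad reporter read: CellTiter-Glo luminescence after 30 min at room temperature. HEK 293T SBE-bla cells had 5 hr compound exposure at 37 C with TGF-beta1 (0.25 ng/mL stock).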

A short description of test [9]: qHTS assay to identify small molecule agonists of the TGF-beta/Smad signaling pathway - cell viability counter screen (AID 1346829; active means well fitted curve in the direction sought with a large enough effect in the repeat runs; an effect the other way counts as inactive or inconclusive; further: top concentration of the series differs between compounds; nearly all actives have a fitted effect of over 45% in size). In outline: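 Cytotoxicity counter screen: CellTiter-Glo luminescence (30 min, room temperature) measured in the SBE-bla HEK 293T reporter wells after 5 hr compound treatment at 37 C and the 2 hr substrate step.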
Test [10] is described as follows: qHTS assay to identify small molecule agonists of the estrogen receptor beta (ER-beta) signaling pathway - cell viability counter screen (AID 1259380; active means well fitted curve in the direction sought with a large enough effect in the repeat runs; an effect the other way counts as inactive or inconclusive; further: nearly all actives have a fitted effect of over 30% in size; further: potency means the concentration at half of the fitted maximal effect). An outline of the steps: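 Viability of ER-beta-UAS-bla HEK293T cells was determined by CellTiter-Glo luminescence following 16 hr treatment with test compounds at 37C.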
The target in test [11] is Estrogen receptor (Homo sapiens) (UniProt P03372). Put plainly: qHTS assay to identify small molecule agonists of the estrogen receptor alpha (ER-alpha) signaling pathway in the presence of an antagonist (AID 1259383). Further: top concentration of the series differs between compounds; nearly all actives have a fitted effect of over 15% in size. In outline: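 In VM7Luc4E2 cells, 4,000 per well, compounds at 15 concentrations were co-incubated 22hr at 37C with 10.0nM final ICI-182,780. Luminescence from the stably transfected 4×ERE-luciferase reporter was recorded 30min after ONE-Glo addition.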

Test [12] addresses Progesterone receptor (Homo sapiens) (UniProt P06401). Put plainly: qHTS assay to identify small molecule agonists of the progesterone receptor (PR) signaling pathway (AID 1346784). Further: nearly all actives have a fitted effect of over 30% in size. In outline:
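Compounds were tested for PR agonism in HEK 293T cells bearing a beta-lactamase gene under UAS control. Treatment lasted 16 hr at 37C; signal came from fluorescence of a FRET substrate.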

The target is the same in test [13]. Put plainly: qHTS assay to identify small molecule antagonists of the progesterone receptor (PR) signaling pathway (AID 1346795; active means well fitted inhibition curve with a large enough effect in the signal ratio in the repeat runs, not every such curve was filed as active; the % refers to the signal ratio; further: potency means the concentration at half of the fitted maximal effect). In outline:
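In HEK293T cells bearing the PR-UAS-bla reporter, compound effects on promegestone-driven (1 nM) beta-lactamase expression are assessed after 16 hr using a fluorescent FRET substrate incubated 2 hr at room temperature.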

Test [14] in a line: qHTS assay to identify small molecule antagonists of the progesterone receptor (PR) signaling pathway - cell viability counter screen (AID 1346798; active means well fitted curve in the direction sought with a large enough effect in the repeat runs; an effect the other way counts as inactive or inconclusive; further: series mostly up to about 92 µM; nearly all actives have a fitted effect of over 50% in size). An outline of the steps: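 Following a 4 hr attachment, PR-UAS-bla HEK293T cells in charcoal-stripped FBS medium were exposed to compounds with R5020 for 16 hr; CellTiter-Glo was added and luminescence read after 30 min at room temperature.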

Test [15] in a line: qHTS assay to identify small molecule agonists of the progesterone receptor (PR) signaling pathway - cell viability counter screen (AID 1346799). Further: nearly all actives have a fitted effect of over 45% in size. Further: potency means the concentration at half of the fitted maximal effect. In outline:
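Here, 3,000 PR-UAS-bla HEK293T cells per well were treated with compounds for 16 hr after a 6 hr preincubation at 37C and 5% CO2; cell viability is the CellTiter-Glo luminescence signal.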

Test [16] is described as follows: qHTS assay to identify small molecule agonists of the TGF-beta/Smad signaling pathway (AID 1346859; active means well fitted activation curve with a large enough effect in the signal ratio in the repeat runs, not every such curve was filed as active; the % refers to the signal ratio; further: series mostly up to about 77 µM). In outline: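 Each well held 4,000 SBE-bla HEK 293T cells incubated overnight before compound addition; 5 hr later the cleavable FRET substrate went on for 2 hr at room temperature, and fluorescence was read at two emissions.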
For test [17], the target named is Thyrotropin-releasing hormone receptor (Homo sapiens) (UniProt P34981). In words: qHTS assay to identify small molecule antagonists of the thyrotropin-releasing hormone receptor (TRHR) signaling pathway (AID 1346877; active means well fitted inhibition curve with a large enough effect in the repeat runs, not every such curve was filed as active; further: series mostly up to about 51 µM). In outline:
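In this cell-based calcium flux format, HEK293 cells expressing TRHR received test compound for 5 min before the agonist TRH (1 nM final). Dye loading lasted 2 h at 37 °C.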

For test [18] the target is unchanged. In words: qHTS assay to identify small molecule agonists of the thyrotropin-releasing hormone receptor (TRHR) signaling pathway (AID 1346891). Further: series mostly up to about 58 µM. In outline: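 Screening of agonists relied on calcium signalling in HEK293 cells expressing human TRHR: dye loading 2 h at 37 °C preceded compound addition and a 3-min fluorescence time course.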
The target of test [19] is Estrogen receptor beta (Homo sapiens) (UniProt Q92731). Put plainly: qHTS assay to identify small molecule agonists of the estrogen receptor beta (ER-beta) signaling pathway (AID 1259377; active means well fitted activation curve with a large enough effect in the signal ratio in the repeat runs, not every such curve was filed as active; the % refers to the signal ratio). An outline of the steps: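 Read-out: beta-lactamase FRET fluorescence. Cell line: ER-beta-UAS-bla HEK293T in 2% charcoal-stripped FBS. Exposure: 16 hr at 37C. Substrate step: 2 h at room temperature.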

The target is the same in test [20]. Put plainly: qHTS assay to identify small molecule antagonists of the estrogen receptor beta (ER-beta) signaling pathway (AID 1259378; active means well fitted inhibition curve with a large enough effect in the signal ratio in the repeat runs, not every such curve was filed as active; the % refers to the signal ratio). In outline:
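Antagonist mode: compounds added to beta-lactamase reporter HEK293T ER-beta-UAS cells stimulated with E2 (1nM final), 16 hr at 37C. LiveBLAzer B/G FRET substrate, 2 hours room temperature, fluorescence read-out.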

Inconclusive results are not listed. Activity calls are given as the source filed them. Unless noted, the call rests on the fitted dose curve.

Sequence of Thyrotropin-releasing hormone receptor (Homo sapiens) (P34981 whole entry, looked up): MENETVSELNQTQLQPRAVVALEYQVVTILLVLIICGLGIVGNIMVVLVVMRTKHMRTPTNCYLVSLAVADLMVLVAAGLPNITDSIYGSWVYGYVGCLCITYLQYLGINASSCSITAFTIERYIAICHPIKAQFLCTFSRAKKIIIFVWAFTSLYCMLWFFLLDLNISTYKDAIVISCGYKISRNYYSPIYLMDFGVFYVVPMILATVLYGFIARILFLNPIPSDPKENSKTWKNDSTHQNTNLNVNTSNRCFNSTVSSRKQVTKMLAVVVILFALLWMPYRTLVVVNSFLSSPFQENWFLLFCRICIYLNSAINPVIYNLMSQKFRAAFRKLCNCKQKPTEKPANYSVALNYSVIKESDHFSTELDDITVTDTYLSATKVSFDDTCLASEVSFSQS
Sequence of Thyrotropin receptor (Homo sapiens) (P16473 whole entry, looked up): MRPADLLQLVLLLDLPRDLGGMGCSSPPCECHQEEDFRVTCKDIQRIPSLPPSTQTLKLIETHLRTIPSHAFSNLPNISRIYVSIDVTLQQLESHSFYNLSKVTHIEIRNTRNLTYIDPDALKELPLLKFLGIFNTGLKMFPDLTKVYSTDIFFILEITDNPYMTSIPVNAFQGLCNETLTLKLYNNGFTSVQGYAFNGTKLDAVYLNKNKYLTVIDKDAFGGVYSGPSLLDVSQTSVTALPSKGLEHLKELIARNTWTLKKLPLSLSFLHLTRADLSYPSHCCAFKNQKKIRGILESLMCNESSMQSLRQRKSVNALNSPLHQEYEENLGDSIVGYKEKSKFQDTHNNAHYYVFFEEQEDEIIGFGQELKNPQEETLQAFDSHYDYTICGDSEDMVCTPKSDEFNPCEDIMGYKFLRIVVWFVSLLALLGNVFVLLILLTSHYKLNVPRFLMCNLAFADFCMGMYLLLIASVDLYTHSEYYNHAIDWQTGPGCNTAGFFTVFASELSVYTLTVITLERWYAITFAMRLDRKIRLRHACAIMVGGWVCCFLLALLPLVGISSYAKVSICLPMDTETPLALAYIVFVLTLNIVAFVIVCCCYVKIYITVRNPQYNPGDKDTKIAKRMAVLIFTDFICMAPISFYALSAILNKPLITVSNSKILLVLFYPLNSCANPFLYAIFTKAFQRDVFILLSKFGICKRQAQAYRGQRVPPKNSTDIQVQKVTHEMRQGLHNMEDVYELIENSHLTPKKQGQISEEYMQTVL
Sequence of Progesterone receptor (Homo sapiens) (P06401 whole entry, looked up): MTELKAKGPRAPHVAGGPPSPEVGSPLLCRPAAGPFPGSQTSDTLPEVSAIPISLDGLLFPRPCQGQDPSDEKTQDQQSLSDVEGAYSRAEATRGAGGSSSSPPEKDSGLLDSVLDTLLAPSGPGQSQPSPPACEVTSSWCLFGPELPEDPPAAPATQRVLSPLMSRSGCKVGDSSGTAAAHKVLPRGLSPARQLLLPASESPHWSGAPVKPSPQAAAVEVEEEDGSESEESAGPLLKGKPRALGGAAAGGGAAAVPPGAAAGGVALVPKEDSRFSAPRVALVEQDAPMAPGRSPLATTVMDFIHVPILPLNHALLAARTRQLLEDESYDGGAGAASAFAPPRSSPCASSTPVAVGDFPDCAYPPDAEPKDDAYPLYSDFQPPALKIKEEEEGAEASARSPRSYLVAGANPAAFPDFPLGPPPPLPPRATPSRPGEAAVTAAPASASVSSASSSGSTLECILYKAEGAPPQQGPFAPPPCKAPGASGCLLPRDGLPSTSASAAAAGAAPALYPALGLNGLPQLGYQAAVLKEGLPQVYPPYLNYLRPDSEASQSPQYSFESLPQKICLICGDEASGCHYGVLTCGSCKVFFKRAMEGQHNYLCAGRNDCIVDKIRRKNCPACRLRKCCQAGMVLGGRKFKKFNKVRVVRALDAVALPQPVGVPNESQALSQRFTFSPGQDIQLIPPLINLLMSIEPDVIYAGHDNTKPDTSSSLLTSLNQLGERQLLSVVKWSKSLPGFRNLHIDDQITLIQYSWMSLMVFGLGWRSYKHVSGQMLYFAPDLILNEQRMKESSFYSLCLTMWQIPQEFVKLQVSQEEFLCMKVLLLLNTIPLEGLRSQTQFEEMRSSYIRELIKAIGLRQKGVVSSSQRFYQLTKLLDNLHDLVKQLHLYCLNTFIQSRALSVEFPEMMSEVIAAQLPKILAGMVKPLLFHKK
Sequence of Estrogen receptor (Homo sapiens) (P03372 whole entry, looked up): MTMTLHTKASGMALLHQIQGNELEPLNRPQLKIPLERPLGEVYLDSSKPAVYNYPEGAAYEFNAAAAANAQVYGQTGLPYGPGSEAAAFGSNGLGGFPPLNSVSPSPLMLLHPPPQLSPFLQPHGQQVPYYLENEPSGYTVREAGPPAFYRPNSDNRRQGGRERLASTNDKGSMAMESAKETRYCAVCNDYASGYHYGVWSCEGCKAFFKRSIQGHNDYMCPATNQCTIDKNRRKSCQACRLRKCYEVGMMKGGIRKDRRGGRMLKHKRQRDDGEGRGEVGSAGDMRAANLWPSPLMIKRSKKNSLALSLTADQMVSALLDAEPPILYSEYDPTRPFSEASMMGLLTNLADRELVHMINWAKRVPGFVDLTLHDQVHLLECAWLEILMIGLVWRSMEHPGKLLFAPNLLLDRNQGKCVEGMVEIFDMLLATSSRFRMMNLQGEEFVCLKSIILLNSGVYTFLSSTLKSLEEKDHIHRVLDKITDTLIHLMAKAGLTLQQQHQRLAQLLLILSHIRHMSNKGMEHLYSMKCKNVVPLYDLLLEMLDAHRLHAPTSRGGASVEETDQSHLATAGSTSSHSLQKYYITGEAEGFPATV
Sequence of Estrogen receptor beta (Homo sapiens) (Q92731 whole entry, looked up): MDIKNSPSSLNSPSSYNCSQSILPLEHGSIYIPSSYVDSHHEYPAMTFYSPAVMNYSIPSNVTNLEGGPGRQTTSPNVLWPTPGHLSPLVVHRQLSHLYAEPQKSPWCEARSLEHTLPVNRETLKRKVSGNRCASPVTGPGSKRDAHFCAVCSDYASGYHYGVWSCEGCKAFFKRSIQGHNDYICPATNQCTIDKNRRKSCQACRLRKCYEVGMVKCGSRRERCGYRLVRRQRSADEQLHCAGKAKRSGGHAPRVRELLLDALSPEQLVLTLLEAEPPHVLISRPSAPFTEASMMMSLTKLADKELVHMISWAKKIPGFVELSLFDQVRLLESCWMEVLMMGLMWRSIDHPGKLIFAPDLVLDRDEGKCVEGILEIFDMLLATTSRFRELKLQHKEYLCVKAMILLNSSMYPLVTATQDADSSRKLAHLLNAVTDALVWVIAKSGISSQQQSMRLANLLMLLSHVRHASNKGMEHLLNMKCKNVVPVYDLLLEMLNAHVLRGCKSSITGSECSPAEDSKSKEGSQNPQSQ
Sequence of Androgen receptor (Homo sapiens) (P10275 whole entry, looked up): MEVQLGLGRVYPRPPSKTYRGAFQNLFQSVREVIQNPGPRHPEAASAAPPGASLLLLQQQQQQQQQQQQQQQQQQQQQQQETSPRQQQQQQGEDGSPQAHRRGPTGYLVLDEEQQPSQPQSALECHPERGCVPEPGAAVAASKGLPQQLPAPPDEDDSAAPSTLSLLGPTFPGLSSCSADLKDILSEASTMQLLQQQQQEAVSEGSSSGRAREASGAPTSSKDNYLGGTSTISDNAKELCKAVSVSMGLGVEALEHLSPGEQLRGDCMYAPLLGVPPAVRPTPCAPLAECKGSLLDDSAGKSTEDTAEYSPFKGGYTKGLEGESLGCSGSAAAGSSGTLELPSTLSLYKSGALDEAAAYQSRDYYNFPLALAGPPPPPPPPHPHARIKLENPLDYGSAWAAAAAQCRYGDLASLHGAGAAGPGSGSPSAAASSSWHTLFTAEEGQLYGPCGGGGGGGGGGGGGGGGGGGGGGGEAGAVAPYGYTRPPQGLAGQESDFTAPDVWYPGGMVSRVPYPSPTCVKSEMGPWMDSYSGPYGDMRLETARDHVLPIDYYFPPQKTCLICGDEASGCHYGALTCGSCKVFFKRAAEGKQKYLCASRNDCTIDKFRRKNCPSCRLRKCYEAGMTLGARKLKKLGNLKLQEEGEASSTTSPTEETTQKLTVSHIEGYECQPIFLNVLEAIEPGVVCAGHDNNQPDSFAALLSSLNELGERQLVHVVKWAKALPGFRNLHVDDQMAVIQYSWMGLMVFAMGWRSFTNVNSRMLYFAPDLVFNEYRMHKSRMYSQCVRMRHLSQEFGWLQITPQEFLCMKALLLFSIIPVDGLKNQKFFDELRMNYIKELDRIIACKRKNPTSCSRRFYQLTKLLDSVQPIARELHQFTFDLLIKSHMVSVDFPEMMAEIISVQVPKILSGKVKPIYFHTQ

On to `O=c1cc(-c2ccccc2)oc2cc(O)cc(O)c12`, for which the Potency in test [1] was 61.1 µM (active); in test [2], 48.6 µM (active); in test [7], 48.6 µM (active). Further, the Potency entry in test [3], in [4], in test [6], in test [8] and in [9] was “inactive” in each case. Further, the compound was called inactive in test [5].
Take `COc1cc(N)c(Cl)cc1C(=O)NC1CCN(CCCOc2ccc(F)cc2)CC1OC` (stereo not drawn): the Potency in test [1] was 2.66 µM (active); in test [10], 5.96 µM (active); in test [13], 29.8 µM (active). Moreover, the Potency result in [4], in test [11], in [7], in [12], in test [14] and in test [15] was “inactive” in each case. The Potency entry in [8], in test [9], in [16] and in test [18] was “inactive” each time. The outcome in test [5] and in test [17] was inactive.
Consider `CC(=O)Nc1ccc(C)cc1C`, for which the Potency result in [1], in test [2], in test [4], in [7], in test [12] and in [13] was “inactive” each time. The Potency entry in [14], in [15], in test [8], in test [9] and in [16] was “inactive” throughout. The compound was called inactive in test [5].
Take `Cc1cc(C)cc(N)c1`: the Potency result in [19], in test [20], in [2], in [10], in test [3] and in test [4] was “inactive” each time. Also, the Potency result in [11], in [6], in [7], in [12], in test [13] and in test [14] was “inactive” in each case. Besides, the Potency entry in test [15], in test [8], in [9], in test [16] and in [18] was “inactive” throughout. The result in test [5] was inactive.
As for `O=C1c2ccccc2C(=O)N1CCc1noc(-c2ccc(CN3CCCCCC3)s2)n1`, the results for the Potency in test [1] and in test [10] were 22.3 µM (active) and 3.15 µM (active), respectively. For the same compound, the Potency result in test [11], in test [12], in test [14], in test [15], in test [8] and in test [18] was “inactive” each time. Further, the call in [17] was inactive.
Turning to `C[C@]1(Cn2ccnn2)[C@H](C(=O)O)N2C(=O)C[C@H]2S1(=O)=O`, the Potency result in [1], in test [2], in test [4], in test [11], in [7] and in [14] was “inactive” throughout. Besides, the Potency entry in test [15], in test [8], in [9], in test [16] and in test [18] was “inactive” throughout. For the same compound, the compound was classed as inactive in [5] and in [17].
For the compound `O=C=Nc1ccc(Cl)c(Cl)c1`, the Potency entry in test [1], in [2], in test [11], in test [6], in test [7] and in test [12] was “inactive” in each case. The Potency entry in test [8] and in test [16] was “inactive” throughout. Besides, the figures for the Potency in [10] and in test [15] were 47.8 µM (active) and 23.9 µM (active), respectively.
Take `CCOC(=O)/C=C/C(=O)OCC`: the Potency result in [1], in test [2], in [4], in test [11], in [6] and in [7] was “inactive” each time. Besides, the Potency result in test [12], in test [13], in test [14], in test [15], in [8] and in [16] was “inactive” in each case. For the same compound, the Potency entry in test [18] was “inactive”. Further, the compound was called inactive in [5] and in test [17].
Take `CCCCC(CC)COP(=O)(O)O` (stereo not drawn): the Potency result in test [1], in [2], in test [4], in test [11], in test [6] and in [7] was “inactive” throughout. Further, the Potency result in test [12], in test [15], in [8], in test [9] and in test [16] was “inactive” throughout. In addition, in [5], the compound was classed as inactive.

Values taken from PubChem BioAssay (Tox21).
